Results on 12 compounds are retold here after PubChem BioAssay (Tox21).

A short description of test [1]: qHTS assay to identify aromatase inhibitors - cell viability counter screen (AID 743084).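 Note: cells stimulated with testosterone during compound exposure; nearly all actives have a fitted effect of over 55% in size.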 Note: potency is the fitted concentration of half-maximal effect. Background: qHTS replaces the single test concentration by a dilution series.
The nature of test [2]: qHTS assay to identify small molecule that activate the aryl hydrocarbon receptor (AhR) signaling pathway - cell viability counter screen (AID 743086).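 Note: HepG2 liver cells carrying the AhR DRE luciferase reporter; series mostly up to about 70 µM; nearly all actives have a fitted effect of over 45% in size.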 Put shortly: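 HepG2-AhR-luc (HG2L7.5c1) cells, 4000/well, were preincubated 5 h at 37C, exposed to compound in qHTS format for 24 hr at 37C, then given CellTiter-Fluor for 30 min; viability was read as fluorescence in the reporter wells.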

Test [3] addresses Peroxisome proliferator-activated receptor gamma (Homo sapiens) (UniProt P37231). In words: qHTS assay to identify small molecule antagonists of the peroxisome proliferator-activated receptor gamma (PPARg) signaling pathway (AID 743191; calls by dose curve; note: nearly all actives have a fitted effect of over 30% in size; note: potency is the fitted concentration of half-maximal effect). In a few lines:
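GeneBLAzer PPARg UAS-bla HEK293H cells carrying a UAS-driven beta-lactamase reporter were plated at 3000 cells/well, preincubated 5 h at 37C, then given compound for 17 h at 37C; LiveBLAzer B/G FRET substrate was read after 1 h at room temperature.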

Test [4] can be described thus: qHTS assay for small molecule agonists of the antioxidant response element (ARE) signaling pathway (AID 743202; active = well fitted activation curve with a large enough effect in the signal ratio in the repeat runs, not every such curve was filed as active; the % refers to the signal ratio; note: potency is the fitted concentration of half-maximal effect). In a few lines: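 Read-out: LiveBLAzer B/G FRET substrate fluorescence after 2 h at room temperature, following 16 h compound treatment at 37 C of HepG2 cells carrying an ARE-driven beta-lactamase reporter.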
The nature of test [5]: qHTS assay for small molecule agonists of the antioxidant response element (ARE) signaling pathway - cell viability counter screen (AID 743203; calls by dose curve; note: nearly all actives have a fitted effect of over 55% in size; note: potency is the fitted concentration of half-maximal effect). In a few lines:
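Compounds in DMSO were pinned onto ARE-bla HepG2 cells plated 5 hrs earlier at 2,000 cells/well. Sixteen hours later at 37C/5% CO2, CellTiter-Glo was added and luminescence measured after 30 min at room temperature.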

Test [6] is described as follows: qHTS assay for small molecule activators of the heat shock response signaling pathway - cell viability counter screen (AID 743209). Note: nearly all actives have a fitted effect of over 50% in size. Note: potency is the fitted concentration of half-maximal effect. Put shortly:
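Counter screen for cytotoxicity in HeLa HSE-bla reporter cells. Treatment was 5 h at 37 C; viability was detected by luminescent ATP assay (CellTiter-Glo) in the same wells as the beta-lactamase read.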

A short description of test [7]: qHTS assay for small molecule activators of the heat shock response signaling pathway (AID 743210; active = well fitted activation curve with a large enough effect in the signal ratio in the repeat runs, with a control signal flat, not every such curve was filed as active; the % refers to the signal ratio; note: series mostly up to about 63 µM). Put shortly: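 HSE-bla HeLa cells (beta-lactamase reporter under heat shock response elements) were exposed to compounds for 5 h at 37 C, then loaded with LiveBLAzer B/G FRET substrate for 2.5 h at room temperature before fluorescence reading.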
Test [8] in a line: qHTS assay to identify small molecule agonists of the peroxisome proliferator-activated receptor delta (PPARd) signaling pathway - cell viability counter screen (AID 743211). Note: nearly all actives have a fitted effect of over 55% in size. Note: potency is the fitted concentration of half-maximal effect. Put shortly: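 Multiplexed format: after the 2 h room-temperature LiveBLAzer B/G FRET step, CellTiter-Glo was added to the same wells. Luminescence after 30 min gave cell viability; compound exposure was 17 h at 37C.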

In test [9] the target is Peroxisome proliferator-activated receptor delta (Homo sapiens) (UniProt Q03181). Briefly: qHTS assay to identify small molecule agonists of the peroxisome proliferator-activated receptor delta (PPARd) signaling pathway (AID 743212; calls by dose curve). Put shortly:
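GeneBLAzer PPARd UAS-bla HEK293H cells (beta-lactamase reporter under UAS control), plated and rested 5 h at 37 C, then exposed to compounds in DMSO at 37 C; LiveBLAzer B/G FRET substrate added, 2 h room temperature, fluorescence read.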

Test [10] is described as follows: qHTS assay to identify small molecule antagonists of the peroxisome proliferator-activated receptor delta (PPARd) signaling pathway - cell viability counter screen (AID 743213). Note: nearly all actives have a fitted effect of over 50% in size. Put shortly: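 In this counter screen, HEK293H cells carrying a UAS-beta-lactamase reporter are co-treated with test compounds and 300 nM L165041 (final) for 17 h at 37 C; cell viability is quantified by CellTiter-Glo luminescence.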

The target of test [11] is Peroxisome proliferator-activated receptor delta (Homo sapiens) (UniProt Q03181). Briefly: qHTS assay to identify small molecule antagonists of the peroxisome proliferator-activated receptor delta (PPARd) signaling pathway (AID 743215; active = well fitted inhibition curve with a large enough effect in the signal ratio in the repeat runs, not every such curve was filed as active; the % refers to the signal ratio;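 note: cells stimulated with agonist L165041 at 300 nM final during compound exposure; series mostly up to about 62 µM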). Put shortly:
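With L165041 present at 300 nM final, compounds were incubated 17 h at 37 C on PPARd UAS-bla HEK293H cells. A FRET-based beta-lactamase substrate was then applied for 2 h at room temperature and fluorescence intensity recorded.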

Test [12] is described as follows: qHTS assay to identify small molecule agonists of the farnesoid-X-receptor (FXR) signaling pathway - cell viability counter screen (AID 743218). Note: nearly all actives have a fitted effect of over 45% in size. Note: potency is the fitted concentration of half-maximal effect. Put shortly: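 After 16 h at 37 C with test compounds, FXR-bla HEK 293T cells were given LiveBLAzer B/G substrate for 2 h at RT and then CellTiter-Glo; luminescence was taken after 30 min.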
Test [13] can be described thus: qHTS assay to identify small molecule antagonists of the farnesoid-X-receptor (FXR) signaling pathway - cell viability counter screen (AID 743221; active = well fitted cell-killing curve with a large enough effect in the repeat runs, not every such curve was filed as active; note: nearly all actives have a fitted effect of over 50% in size; note: potency is the fitted concentration of half-maximal effect). Put shortly:
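CellTiter-Glo, 30 min RT, luminescence; same wells as the LiveBLAzer FRET read. Cells: FXR-UAS-bla HEK 293T. Treatment: compound with chenodeoxycholic acid 50 uM final, 16 h at 37 C.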

The target in test [14] is Vitamin D3 receptor (Homo sapiens) (UniProt P11473). In words: qHTS assay to identify small molecule antagonists of the vitamin D receptor (VDR) signaling pathway (AID 743223; active = well fitted inhibition curve with a large enough effect in the signal ratio in the repeat runs, not every such curve was filed as active; the % refers to the signal ratio). In a few lines:
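After VDR-bla cells are plated and left 4 h at 37C, DMSO-dissolved compounds and 3 nM (final) calcitriol agonist are added. Incubation continues 16 h at 37C; FRET beta-lactamase substrate then develops 2 h at room temperature.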

The target of test [15] is Bile acid receptor (Homo sapiens) (UniProt Q96RI1). In words: qHTS assay to identify small molecule agonists of the farnesoid-X-receptor (FXR) signaling pathway (AID 743220; active = well fitted activation curve with a large enough effect in the signal ratio in the repeat runs, not every such curve was filed as active; the % refers to the signal ratio). In a few lines:
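Beta-lactamase reporter under UAS control in GeneBLAzer FXR HEK 293T cells (5000/well) measured with LiveBLAzer FRET substrate after 2 h at room temperature. Compound exposure lasted 16 h at 37C.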

Test [16] deals with Peroxisome proliferator-activated receptor gamma (Homo sapiens) (UniProt P37231). In words: qHTS assay to identify small molecule agonists of the peroxisome proliferator-activated receptor gamma (PPARg) signaling pathway (AID 743094; active = well fitted activation curve with a large enough effect in the signal ratio in the repeat runs, not every such curve was filed as active; the % refers to the signal ratio). Put shortly:
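Following 5 h plating at 37C, PPARg-bla HEK293H cells receive compound or DMSO for 17 h; fluorescence intensity is recorded after LiveBLAzer B/G loading for 1 h at room temperature.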

Test [17] in a line: qHTS assay to identify small molecule antagonists of the peroxisome proliferator-activated receptor gamma (PPARg) signaling pathway - cell viability counter screen (AID 743194). Note: nearly all actives have a fitted effect of over 55% in size. Note: potency is the fitted concentration of half-maximal effect. Particulars: Potency: co-treated with 50 nM rosiglitazone. In a few lines: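 PPARg-UAS-bla HEK293H cells were plated, rested 5 h at 37 C, then treated with compounds plus rosiglitazone (50 nM final) for 17 h at 37 C; viability was then read by CellTiter-Glo luminescence after 30 min at room temperature.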

Test [18] deals with Vitamin D3 receptor (Homo sapiens) (UniProt P11473). In words: qHTS assay to identify small molecule agonists of the vitamin D receptor (VDR) signaling pathway (AID 743222; calls by dose curve). In a few lines:
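VDR-bla cells were seeded, left 4 h, treated with compounds in DMSO for 16 h, incubated 2 h at RT with B/G FRET substrate, and read for fluorescence.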

Test [19] deals with Aryl hydrocarbon receptor (Homo sapiens) (UniProt P35869). In words: qHTS assay to identify small molecule that activate the aryl hydrocarbon receptor (AhR) signaling pathway (AID 743085).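 Note: HG2L7.5c1 human HepG2 liver cells with stably integrated DRE-driven firefly reporter; series mostly up to about 70 µM; nearly all actives have a fitted effect of over 15% in size.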 Put shortly:
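Reporter assay in engineered HepG2 line HG2L7.5c1, whose plasmid carries twenty dioxin responsive elements upstream of firefly luciferase. Treatment lasted 24 h at 37C; ONE-Glo luminescence gauged induction.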

Test [20] concerns the target Bile acid receptor (Homo sapiens) (UniProt Q96RI1). In words: qHTS assay to identify small molecule antagonists of the farnesoid-X-receptor (FXR) signaling pathway (AID 743217; active = well fitted inhibition curve with a large enough effect in the signal ratio in the repeat runs, not every such curve was filed as active; the % refers to the signal ratio). Put shortly:
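In this cell-based antagonist screen, inhibition of CDCA-driven (50 uM final) UAS-beta-lactamase expression in HEK 293T cells was measured by FRET fluorescence following 16 h compound exposure at 37 °C.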

Results filed as inconclusive are left out. Activity calls are given as the source filed them. Unless noted, calls come from the whole dose curve; as a rule, active = well fitted curve in the direction sought with a large enough effect in the repeat runs; inconclusive = weak or mixed curves; inactive = no such curve, though single readings can be large; an effect the other way counts as inactive or inconclusive.

Sequence of Peroxisome proliferator-activated receptor delta (Homo sapiens) (Q03181 whole entry, looked up): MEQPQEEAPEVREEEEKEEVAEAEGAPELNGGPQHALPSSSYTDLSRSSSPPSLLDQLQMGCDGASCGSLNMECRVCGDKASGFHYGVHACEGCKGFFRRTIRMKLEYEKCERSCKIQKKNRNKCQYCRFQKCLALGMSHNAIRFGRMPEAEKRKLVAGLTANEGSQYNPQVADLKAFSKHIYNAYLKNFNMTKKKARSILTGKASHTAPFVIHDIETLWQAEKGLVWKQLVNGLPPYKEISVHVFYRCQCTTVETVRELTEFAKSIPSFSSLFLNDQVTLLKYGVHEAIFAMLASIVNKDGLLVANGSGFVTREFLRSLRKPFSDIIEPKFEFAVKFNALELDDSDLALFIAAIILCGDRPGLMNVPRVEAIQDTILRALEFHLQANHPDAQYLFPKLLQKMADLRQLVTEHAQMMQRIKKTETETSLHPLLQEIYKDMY
Sequence of Peroxisome proliferator-activated receptor gamma (Homo sapiens) (P37231 whole entry, looked up): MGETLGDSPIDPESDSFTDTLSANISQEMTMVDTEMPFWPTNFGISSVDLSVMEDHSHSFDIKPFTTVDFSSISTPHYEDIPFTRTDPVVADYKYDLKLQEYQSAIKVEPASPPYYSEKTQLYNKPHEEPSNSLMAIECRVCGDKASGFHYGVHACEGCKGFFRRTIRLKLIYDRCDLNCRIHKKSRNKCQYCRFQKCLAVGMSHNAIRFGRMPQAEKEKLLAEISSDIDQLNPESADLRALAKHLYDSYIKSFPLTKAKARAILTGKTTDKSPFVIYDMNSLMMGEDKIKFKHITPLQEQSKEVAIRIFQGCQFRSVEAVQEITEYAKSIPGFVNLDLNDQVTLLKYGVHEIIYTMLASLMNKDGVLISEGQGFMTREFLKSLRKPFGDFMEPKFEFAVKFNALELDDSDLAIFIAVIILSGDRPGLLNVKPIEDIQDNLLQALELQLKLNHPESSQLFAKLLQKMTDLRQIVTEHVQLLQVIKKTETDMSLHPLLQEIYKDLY
Sequence of Aryl hydrocarbon receptor (Homo sapiens) (P35869 whole entry, looked up): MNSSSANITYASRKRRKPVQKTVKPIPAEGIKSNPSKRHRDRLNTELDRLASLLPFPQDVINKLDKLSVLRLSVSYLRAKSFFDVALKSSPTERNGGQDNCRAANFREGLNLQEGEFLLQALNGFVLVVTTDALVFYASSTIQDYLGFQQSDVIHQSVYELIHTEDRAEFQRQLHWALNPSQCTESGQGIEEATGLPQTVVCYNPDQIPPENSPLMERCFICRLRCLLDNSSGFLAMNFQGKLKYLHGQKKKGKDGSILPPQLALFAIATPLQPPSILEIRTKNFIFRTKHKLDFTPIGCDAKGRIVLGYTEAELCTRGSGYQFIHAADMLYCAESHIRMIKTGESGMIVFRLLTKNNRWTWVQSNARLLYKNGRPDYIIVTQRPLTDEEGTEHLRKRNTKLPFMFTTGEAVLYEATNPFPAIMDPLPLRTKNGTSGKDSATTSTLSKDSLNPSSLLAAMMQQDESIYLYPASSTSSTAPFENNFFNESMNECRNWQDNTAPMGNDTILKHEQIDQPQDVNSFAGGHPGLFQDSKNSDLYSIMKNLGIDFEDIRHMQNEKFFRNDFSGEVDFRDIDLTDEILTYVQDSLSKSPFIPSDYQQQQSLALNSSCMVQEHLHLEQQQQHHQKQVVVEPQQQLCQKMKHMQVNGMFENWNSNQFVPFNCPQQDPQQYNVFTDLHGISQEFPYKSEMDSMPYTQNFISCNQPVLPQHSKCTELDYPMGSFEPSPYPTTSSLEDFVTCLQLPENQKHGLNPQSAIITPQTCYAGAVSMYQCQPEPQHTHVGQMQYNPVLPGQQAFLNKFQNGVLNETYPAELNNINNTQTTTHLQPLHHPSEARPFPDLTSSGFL
Sequence of Bile acid receptor (Homo sapiens) (Q96RI1 whole entry, looked up): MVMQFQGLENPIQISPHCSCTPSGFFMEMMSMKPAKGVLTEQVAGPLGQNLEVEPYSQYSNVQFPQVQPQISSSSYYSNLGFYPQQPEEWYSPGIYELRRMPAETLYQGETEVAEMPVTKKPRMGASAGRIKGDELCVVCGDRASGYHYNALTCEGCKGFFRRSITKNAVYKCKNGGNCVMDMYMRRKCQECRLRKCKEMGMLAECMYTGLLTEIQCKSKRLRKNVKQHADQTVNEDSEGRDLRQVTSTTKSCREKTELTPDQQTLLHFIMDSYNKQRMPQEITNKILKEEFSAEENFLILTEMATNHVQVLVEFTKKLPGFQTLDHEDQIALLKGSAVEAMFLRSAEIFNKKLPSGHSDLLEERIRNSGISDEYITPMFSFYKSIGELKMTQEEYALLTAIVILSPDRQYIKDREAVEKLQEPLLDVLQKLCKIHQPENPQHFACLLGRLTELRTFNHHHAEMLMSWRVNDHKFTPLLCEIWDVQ
Sequence of Vitamin D3 receptor (Homo sapiens) (P11473 whole entry, looked up): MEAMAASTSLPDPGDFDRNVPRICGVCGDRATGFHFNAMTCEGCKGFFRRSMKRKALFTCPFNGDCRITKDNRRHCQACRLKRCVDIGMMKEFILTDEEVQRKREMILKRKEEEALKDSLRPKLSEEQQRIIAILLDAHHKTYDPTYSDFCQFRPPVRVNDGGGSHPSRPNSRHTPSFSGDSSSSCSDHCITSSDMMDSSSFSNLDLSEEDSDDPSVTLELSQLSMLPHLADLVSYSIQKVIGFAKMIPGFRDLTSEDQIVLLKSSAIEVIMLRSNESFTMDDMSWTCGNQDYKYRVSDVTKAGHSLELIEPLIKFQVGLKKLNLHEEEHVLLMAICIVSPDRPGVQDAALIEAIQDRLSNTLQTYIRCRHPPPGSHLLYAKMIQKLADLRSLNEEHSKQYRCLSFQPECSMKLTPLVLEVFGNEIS

As to `CNP(=O)(OC)Oc1ccc(C(C)(C)C)cc1Cl` (centres undefined), the Potency entry in [1], in test [2], in test [5], in [6], in [8] and in test [10] was “inactive” in each case. Moreover, the Potency result in test [11], in test [12] and in test [13] was “inactive” each time. For the same compound, the Potency in [3] was 43.6 µM (active); in test [4] it was 54.5 µM (active). Besides, the outcome in test [7], in test [9] and in [14] was inactive.

Regarding `COc1nn(CSP(=S)(OC)OC)c(=O)s1`, the Potency in test [1] was 68.6 µM (active); in test [3] it was 49 µM (active). For the same compound, the Potency result in [2], in [5] and in [13] was “inactive” in each case. For the same compound, the outcome in test [15] was inactive.

As to `Cc1ccc(N)cc1C`, the Potency entry in test [1], in [2], in test [16], in [17], in test [4] and in [5] was “inactive” each time. For the same compound, the Potency entry in [6], in [8], in test [11], in test [12] and in test [13] was “inactive” throughout. For the same compound, the result in test [7], in test [9], in [15], in test [18] and in test [14] was inactive.

Turning to `c1cc2ccc3cccc4ccc(c1)c2c34`, the Potency result in test [1], in [19], in test [6] and in [13] was “inactive” each time.

Turning to `C/C(=C\c1ccccc1)[N+](=O)[O-]`, the Potency was 21.7 µM (active) in test [1]; 21.9 µM (active) in [17]; 15.4 µM (active) in test [5]; 19.5 µM (active) in [8]; 13.8 µM (active) in test [12]; 43.6 µM (active) in test [13]. Besides, the Potency result in test [19] is “inactive”.

As to `CC(=O)C(C)(C)C`, the Potency entry in test [1], in test [2], in test [16], in [3], in test [4] and in test [5] was “inactive” throughout. In addition, the Potency result in test [8], in test [10], in test [12] and in [13] was “inactive” each time. The outcome in test [7] was inactive.

In the case of `CCOC(=O)CBr`, the Potency result in test [1], in test [2], in [16], in [3], in test [17] and in test [4] was “inactive” throughout. Also, the Potency result in test [5], in test [6], in test [8], in test [10], in test [11] and in [20] was “inactive” in each case. Further, in test [13], the Potency result was “inactive”. The outcome in [7], in [9], in [15] and in test [14] was inactive.

For the compound `CCCCCCC#N`, the Potency entry in [1], in test [2], in test [3], in test [4], in test [5] and in test [8] was “inactive” in each case. Also, the Potency entry in test [10], in test [11], in test [20], in test [12] and in test [13] was “inactive” in each case. The outcome in test [7], in test [9], in test [15], in test [18] and in test [14] was inactive.

As for `O=C(NCc1cccnc1)Nc1ccc([N+](=O)[O-])cc1`, the Potency entry in [1], in test [16], in [4], in [5], in test [6] and in test [8] was “inactive” each time. Besides, the Potency entry in test [10], in test [12] and in test [13] was “inactive” throughout. The call in [7] was inactive.

`CCn1cc[n+](C)c1`: the Potency entry in test [2], in [17], in [4], in test [5], in test [6] and in test [8] was “inactive” each time. The Potency entry in [10], in test [12] and in [13] was “inactive” throughout.

As for `Clc1cc(C(Cl)(Cl)Cl)cnc1Cl`, the Potency result in [19], in test [16], in test [3], in [17], in test [10] and in test [11] was “inactive” in each case. The Potency result in test [20], in [12] and in test [13] was “inactive” in each case. Further, the Potency was 61.1 µM (active) in [5] and 49 µM (active) in test [6]. Besides, the call in [15], in test [18] and in test [14] was inactive.

Regarding `CC1CC(CC2CCC(N)C(C)C2)CCC1N` (centres undefined), the Potency entry in [19], in test [16], in test [17], in test [5], in [6] and in [8] was “inactive” in each case. The Potency result in test [11] was “inactive”. For the same compound, the compound was classed as inactive in test [7], in test [9] and in test [18].
